Assay results published in ChEMBL document CHEMBL2218924, “A broad activity screen in support of a chemogenomic map for kinase signalling research and drug discovery” (Biochem J, 2013).

Tests used:
[1] = target: T1, Muscle, skeletal receptor tyrosine-protein kinase (Homo sapiens) (UniProt O15146); conditions: at 1 µM
T1 sequence (whole entry): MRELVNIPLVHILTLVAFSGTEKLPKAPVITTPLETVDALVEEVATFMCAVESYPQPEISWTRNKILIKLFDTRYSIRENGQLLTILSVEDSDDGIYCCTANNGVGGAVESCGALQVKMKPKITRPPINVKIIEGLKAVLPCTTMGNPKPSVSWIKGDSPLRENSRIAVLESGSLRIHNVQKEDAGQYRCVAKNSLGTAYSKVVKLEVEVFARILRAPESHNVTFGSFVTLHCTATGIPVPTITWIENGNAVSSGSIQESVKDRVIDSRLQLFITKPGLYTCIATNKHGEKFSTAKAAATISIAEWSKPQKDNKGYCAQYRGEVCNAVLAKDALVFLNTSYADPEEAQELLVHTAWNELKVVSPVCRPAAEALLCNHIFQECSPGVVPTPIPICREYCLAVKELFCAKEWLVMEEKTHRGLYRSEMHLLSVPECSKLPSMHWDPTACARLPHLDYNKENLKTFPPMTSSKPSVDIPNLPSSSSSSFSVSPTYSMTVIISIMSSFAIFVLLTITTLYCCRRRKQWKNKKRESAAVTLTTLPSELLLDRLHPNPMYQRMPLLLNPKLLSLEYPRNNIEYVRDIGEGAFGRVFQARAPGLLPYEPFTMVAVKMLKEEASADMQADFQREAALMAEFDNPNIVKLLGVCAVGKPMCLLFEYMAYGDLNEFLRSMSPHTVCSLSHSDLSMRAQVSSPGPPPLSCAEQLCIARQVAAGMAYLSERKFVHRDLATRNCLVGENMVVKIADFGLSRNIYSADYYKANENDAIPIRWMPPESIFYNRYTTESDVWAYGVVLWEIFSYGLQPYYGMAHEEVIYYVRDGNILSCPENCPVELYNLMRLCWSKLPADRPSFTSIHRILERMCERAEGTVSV

[2] = target: T1, Muscle, skeletal receptor tyrosine-protein kinase (Homo sapiens); conditions: at 10 µM
[3] = target: T2, Serine/threonine-protein kinase Nek11 (Homo sapiens) (UniProt Q8NG66); conditions: at 1 µM
T2 sequence (whole entry): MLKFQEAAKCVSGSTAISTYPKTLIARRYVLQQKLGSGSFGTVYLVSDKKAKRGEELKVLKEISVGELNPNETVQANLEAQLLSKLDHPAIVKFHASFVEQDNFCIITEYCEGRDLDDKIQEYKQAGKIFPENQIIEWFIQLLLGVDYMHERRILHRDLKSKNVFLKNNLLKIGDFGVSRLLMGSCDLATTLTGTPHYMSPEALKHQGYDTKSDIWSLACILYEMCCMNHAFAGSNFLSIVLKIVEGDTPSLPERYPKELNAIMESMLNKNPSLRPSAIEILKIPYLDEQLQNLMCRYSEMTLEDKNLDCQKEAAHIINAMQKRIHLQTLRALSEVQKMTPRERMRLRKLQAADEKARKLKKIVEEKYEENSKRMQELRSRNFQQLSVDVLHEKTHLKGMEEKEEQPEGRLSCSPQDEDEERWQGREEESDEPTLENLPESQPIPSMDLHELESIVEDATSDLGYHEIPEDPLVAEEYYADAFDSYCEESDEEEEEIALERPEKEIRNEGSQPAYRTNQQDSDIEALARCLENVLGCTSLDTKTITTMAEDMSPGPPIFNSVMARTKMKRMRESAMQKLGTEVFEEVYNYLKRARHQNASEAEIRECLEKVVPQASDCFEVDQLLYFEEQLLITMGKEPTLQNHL

[4] = target: T2, Serine/threonine-protein kinase Nek11 (Homo sapiens); conditions: at 10 µM
[5] = target: T3, Serine/threonine-protein kinase Nek2 (Homo sapiens) (UniProt P51955); conditions: at 1 µM
T3 sequence (whole entry): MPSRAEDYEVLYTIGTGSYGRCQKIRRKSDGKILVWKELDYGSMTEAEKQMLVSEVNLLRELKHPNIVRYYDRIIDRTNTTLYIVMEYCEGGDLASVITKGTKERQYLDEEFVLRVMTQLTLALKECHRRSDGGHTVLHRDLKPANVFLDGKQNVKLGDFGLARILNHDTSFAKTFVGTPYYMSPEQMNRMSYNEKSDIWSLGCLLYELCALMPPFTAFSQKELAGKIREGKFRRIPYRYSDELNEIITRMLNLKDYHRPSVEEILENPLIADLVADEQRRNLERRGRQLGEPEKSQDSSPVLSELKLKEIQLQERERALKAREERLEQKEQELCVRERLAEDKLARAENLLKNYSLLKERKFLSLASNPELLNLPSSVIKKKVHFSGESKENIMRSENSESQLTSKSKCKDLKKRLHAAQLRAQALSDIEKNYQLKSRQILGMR

[6] = target: T3, Serine/threonine-protein kinase Nek2 (Homo sapiens); conditions: at 10 µM
[7] = target: T4, Serine/threonine-protein kinase Nek3 (Homo sapiens) (UniProt P51956); conditions: at 1 µM
T4 sequence (whole entry): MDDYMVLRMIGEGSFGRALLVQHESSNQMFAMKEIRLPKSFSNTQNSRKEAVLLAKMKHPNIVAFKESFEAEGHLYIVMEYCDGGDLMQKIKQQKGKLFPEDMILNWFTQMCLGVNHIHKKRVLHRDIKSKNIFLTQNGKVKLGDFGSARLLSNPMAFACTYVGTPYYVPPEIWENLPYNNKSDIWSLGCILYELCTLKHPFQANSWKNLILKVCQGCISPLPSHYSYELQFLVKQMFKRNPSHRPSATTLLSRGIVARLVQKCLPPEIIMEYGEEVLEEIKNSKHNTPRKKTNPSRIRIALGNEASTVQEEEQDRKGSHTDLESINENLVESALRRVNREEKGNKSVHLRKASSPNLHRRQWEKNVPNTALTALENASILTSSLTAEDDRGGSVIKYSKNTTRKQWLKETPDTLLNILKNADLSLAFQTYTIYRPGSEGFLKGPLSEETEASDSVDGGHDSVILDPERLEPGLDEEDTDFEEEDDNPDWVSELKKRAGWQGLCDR

[8] = target: T4, Serine/threonine-protein kinase Nek3 (Homo sapiens); conditions: at 10 µM
[9] = target: Serine/threonine-protein kinase tousled-like 2 (Homo sapiens) (UniProt Q86UE8); conditions: at 1 µM
[10] = target: Serine/threonine-protein kinase tousled-like 2 (Homo sapiens) (UniProt Q86UE8); conditions: at 10 µM
[11] = target: T5, Testis-specific serine/threonine-protein kinase 1 (Homo sapiens) (UniProt Q9BXA7); conditions: at 1 µM
T5 sequence (whole entry): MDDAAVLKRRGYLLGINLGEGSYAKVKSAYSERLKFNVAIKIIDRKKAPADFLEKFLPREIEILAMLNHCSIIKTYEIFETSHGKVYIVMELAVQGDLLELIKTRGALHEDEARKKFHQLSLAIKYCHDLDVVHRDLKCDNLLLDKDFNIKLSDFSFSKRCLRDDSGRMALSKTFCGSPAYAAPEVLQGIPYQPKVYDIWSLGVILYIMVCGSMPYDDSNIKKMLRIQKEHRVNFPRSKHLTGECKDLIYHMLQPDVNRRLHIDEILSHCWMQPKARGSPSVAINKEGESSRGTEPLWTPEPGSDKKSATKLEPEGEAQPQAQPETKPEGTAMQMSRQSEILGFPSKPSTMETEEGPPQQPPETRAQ

[12] = target: T5, Testis-specific serine/threonine-protein kinase 1 (Homo sapiens); conditions: at 10 µM
[13] = target: T6, Testis-specific serine/threonine-protein kinase 2 (Homo sapiens) (UniProt Q96PF2); conditions: at 10 µM
T6 sequence (whole entry): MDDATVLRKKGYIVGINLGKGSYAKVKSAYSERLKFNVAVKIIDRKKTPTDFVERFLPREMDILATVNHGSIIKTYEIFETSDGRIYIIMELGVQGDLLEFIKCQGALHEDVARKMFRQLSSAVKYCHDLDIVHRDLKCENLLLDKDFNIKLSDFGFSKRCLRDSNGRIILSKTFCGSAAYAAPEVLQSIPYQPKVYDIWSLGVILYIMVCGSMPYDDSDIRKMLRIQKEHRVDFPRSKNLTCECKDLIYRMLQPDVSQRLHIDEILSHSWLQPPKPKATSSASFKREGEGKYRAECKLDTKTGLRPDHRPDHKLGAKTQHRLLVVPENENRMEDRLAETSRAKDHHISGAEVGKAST

[14] = target: T7, Tyrosine-protein kinase Tec (Homo sapiens) (UniProt P42680); conditions: at 1 µM
T7 sequence (whole entry): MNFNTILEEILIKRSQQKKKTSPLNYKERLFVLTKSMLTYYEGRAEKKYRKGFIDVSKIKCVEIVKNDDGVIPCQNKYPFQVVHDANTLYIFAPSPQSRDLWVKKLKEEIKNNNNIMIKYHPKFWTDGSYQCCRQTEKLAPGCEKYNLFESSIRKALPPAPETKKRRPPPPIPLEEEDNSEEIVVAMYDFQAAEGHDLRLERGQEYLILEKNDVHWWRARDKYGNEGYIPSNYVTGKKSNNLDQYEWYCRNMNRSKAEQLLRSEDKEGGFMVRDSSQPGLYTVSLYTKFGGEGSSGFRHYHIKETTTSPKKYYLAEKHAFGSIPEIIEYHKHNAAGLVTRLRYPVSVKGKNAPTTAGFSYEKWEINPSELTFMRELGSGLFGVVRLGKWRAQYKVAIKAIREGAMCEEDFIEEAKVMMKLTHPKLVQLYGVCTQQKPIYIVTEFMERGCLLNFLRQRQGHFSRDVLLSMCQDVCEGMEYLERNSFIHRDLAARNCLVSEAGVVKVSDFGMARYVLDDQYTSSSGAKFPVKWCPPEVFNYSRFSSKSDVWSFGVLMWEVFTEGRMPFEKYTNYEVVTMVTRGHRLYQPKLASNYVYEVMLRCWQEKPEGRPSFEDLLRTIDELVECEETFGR

[15] = target: T7, Tyrosine-protein kinase Tec (Homo sapiens); conditions: at 10 µM
[16] = target: Angiopoietin-1 receptor (Homo sapiens) (UniProt Q02763); conditions: at 1 µM
[17] = target: Angiopoietin-1 receptor (Homo sapiens) (UniProt Q02763); conditions: at 10 µM
[18] = target: High affinity nerve growth factor receptor (Homo sapiens) (UniProt P04629); conditions: at 1 µM
[19] = target: High affinity nerve growth factor receptor (Homo sapiens) (UniProt P04629); conditions: at 10 µM
[20] = target: BDNF/NT-3 growth factors receptor (Homo sapiens) (UniProt Q16620); conditions: at 1 µM
BDNF/NT-3 growth factors receptor (Homo sapiens), sequence (Q16620 32-822 limits assumed): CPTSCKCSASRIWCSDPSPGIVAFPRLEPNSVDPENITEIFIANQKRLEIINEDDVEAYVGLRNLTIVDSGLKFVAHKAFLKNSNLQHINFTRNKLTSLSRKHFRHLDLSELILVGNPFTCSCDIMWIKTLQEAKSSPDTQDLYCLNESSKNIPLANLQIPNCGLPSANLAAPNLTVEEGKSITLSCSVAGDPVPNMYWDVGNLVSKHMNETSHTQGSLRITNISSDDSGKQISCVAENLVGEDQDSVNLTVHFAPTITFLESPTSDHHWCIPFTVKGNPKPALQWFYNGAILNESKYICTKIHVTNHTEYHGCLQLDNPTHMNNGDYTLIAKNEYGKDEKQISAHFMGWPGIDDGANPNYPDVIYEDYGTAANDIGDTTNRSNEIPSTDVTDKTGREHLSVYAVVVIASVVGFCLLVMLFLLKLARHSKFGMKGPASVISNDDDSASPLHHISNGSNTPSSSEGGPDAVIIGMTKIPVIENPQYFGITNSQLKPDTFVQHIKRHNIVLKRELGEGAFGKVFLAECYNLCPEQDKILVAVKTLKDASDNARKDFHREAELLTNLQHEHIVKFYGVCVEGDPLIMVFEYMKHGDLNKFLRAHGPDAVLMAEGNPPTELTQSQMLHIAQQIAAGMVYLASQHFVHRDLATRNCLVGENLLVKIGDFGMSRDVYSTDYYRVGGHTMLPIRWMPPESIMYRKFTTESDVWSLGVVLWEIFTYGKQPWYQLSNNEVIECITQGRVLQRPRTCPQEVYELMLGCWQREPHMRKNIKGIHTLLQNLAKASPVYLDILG

High affinity nerve growth factor receptor (Homo sapiens), sequence (P04629 33-796 limits assumed): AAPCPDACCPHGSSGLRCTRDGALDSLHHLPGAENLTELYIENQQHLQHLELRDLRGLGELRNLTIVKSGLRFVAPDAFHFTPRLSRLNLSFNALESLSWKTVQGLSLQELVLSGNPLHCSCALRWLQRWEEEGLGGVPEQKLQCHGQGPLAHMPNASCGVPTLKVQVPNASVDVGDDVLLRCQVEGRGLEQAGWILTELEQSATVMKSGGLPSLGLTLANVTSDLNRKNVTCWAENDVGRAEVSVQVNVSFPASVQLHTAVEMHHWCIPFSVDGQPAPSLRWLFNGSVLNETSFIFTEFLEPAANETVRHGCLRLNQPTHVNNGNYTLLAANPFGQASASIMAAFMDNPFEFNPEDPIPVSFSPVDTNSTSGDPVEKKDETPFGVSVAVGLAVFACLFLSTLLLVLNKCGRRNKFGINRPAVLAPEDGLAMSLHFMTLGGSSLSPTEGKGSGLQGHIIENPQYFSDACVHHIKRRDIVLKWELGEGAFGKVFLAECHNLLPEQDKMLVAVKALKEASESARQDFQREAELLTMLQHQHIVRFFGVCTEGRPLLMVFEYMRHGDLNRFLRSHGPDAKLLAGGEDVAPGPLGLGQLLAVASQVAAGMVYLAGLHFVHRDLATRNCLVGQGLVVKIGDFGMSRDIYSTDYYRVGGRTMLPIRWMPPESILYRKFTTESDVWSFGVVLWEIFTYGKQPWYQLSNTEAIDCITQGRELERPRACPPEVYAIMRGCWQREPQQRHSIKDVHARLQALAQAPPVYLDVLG
Angiopoietin-1 receptor (Homo sapiens), sequence (Q02763 whole entry): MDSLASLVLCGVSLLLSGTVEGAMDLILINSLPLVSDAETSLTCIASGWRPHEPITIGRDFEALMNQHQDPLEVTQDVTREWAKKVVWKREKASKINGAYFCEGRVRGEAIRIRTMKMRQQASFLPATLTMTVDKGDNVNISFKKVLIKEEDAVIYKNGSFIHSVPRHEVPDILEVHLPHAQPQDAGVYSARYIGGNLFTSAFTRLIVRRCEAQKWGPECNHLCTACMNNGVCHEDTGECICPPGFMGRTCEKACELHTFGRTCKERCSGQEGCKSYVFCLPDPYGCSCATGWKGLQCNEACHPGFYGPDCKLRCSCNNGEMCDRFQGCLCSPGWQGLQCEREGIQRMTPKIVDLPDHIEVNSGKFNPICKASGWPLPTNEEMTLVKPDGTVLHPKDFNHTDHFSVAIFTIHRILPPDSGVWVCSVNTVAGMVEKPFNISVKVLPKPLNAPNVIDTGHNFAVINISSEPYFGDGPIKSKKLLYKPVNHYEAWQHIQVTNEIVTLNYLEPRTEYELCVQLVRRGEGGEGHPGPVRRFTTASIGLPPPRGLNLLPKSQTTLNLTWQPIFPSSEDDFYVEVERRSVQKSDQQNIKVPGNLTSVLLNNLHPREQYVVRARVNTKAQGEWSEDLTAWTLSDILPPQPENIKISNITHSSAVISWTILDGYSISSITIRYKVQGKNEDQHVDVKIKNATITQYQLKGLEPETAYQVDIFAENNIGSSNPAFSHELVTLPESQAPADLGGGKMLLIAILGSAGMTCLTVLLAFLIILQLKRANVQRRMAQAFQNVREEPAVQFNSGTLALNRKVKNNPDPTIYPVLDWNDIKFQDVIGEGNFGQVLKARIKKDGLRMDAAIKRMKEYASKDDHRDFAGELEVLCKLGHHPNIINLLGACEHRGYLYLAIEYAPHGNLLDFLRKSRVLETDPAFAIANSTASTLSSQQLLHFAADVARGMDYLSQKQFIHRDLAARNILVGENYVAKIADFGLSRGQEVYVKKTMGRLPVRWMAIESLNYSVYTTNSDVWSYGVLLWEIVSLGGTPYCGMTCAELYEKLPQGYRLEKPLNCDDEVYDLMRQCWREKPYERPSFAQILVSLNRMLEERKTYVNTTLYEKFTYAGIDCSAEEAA
Serine/threonine-protein kinase tousled-like 2 (Homo sapiens), sequence (Q86UE8 whole entry, looked up): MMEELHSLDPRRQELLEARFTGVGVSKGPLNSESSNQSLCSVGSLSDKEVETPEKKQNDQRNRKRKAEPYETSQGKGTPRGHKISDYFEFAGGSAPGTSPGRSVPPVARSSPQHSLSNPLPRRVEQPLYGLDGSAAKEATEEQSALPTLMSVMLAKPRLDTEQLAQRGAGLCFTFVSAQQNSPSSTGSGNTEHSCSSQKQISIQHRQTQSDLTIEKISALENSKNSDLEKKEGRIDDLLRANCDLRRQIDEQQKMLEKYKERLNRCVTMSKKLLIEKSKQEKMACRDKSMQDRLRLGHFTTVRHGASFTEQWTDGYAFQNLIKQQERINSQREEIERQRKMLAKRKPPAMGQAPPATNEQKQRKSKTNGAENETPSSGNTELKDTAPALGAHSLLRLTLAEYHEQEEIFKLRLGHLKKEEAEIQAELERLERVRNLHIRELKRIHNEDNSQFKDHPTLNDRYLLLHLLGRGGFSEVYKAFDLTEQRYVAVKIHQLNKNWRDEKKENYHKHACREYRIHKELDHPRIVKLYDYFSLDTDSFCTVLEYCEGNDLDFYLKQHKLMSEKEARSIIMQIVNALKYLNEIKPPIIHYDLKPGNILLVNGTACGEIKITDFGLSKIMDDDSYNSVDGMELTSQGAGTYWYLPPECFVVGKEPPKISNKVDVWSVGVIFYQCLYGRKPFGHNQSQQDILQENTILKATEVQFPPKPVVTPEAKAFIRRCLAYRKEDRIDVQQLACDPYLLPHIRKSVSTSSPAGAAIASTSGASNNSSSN

SMILES	residual activity [1]	residual activity [2]	residual activity [3]	residual activity [4]	residual activity [5]	residual activity [6]	residual activity [7]	residual activity [8]	residual activity [9]	residual activity [10]	residual activity [11]	residual activity [12]	residual activity [13]	residual activity [14]	residual activity [15]	residual activity [16]	residual activity [17]	residual activity [18]	residual activity [19]	residual activity [20]
O=C1NC(=O)/C(=C/c2ccc3c(c2)OC(F)(F)O3)S1	110%	89%	80%	82%	97%	94%	117%	88%	112%	97%	99%	91%	97%	83%	80%	94%	85%	86%	60%	44%
O=C(Nc1cccc(Nc2cc(Nc3cccc(C(F)(F)F)c3)ncn2)c1)C1CC1	96%	48%	117%	103%	73%	96%	95%	63%	102%	97%	101%	87%	77%	96%	27%	60%	70%	68%	9%	76%
CC(C)n1cnc2/c(=N/c3cccc(Cl)c3)nc(NCCO)[nH]c21	75%	35%	43%	58%	85%	64%	76%	68%	82%	68%	94%	60%	81%	71%	31%	91%	89%	24%	1%	8%
CN(C)c1ccc(/C=C2\C(=O)Nc3ccccc32)cc1	94%	25%	90%	90%	94%	113%	111%	75%	98%	97%	104%	101%	97%	87%	68%	83%	70%	10%	3%	46%
Oc1ccc(Nc2nc(-c3ccc(Cl)cc3)cs2)cc1	112%	91%	72%	40%	116%	97%	106%	111%	104%	103%	110%	87%	105%	100%	78%	113%	131%	108%	64%	74%
O=C1NC(=O)c2cc(Nc3ccc(F)cc3)c(Nc3ccc(F)cc3)cc21	34%	3%	70%	93%	77%	94%	109%	81%	101%	85%	94%	81%	61%	87%	60%	70%	44%	84%	56%	100%
Cc1nc2cc3nc(-c4cccs4)cnc3cc2n1C	102%	55%	93%	102%	87%	103%	114%	104%	107%	83%	102%	85%	93%	83%	101%	81%	61%	72%	27%	69%
